Laboratory results taken from ChEMBL document CHEMBL2218924, “A broad activity screen in support of a chemogenomic map for kinase signalling research and drug discovery” (Biochem J, 2013).

target: Rho-associated protein kinase 2 (Homo sapiens) (UniProt O75116); details: at 10 µM
Sequence (O75116 whole entry, looked up): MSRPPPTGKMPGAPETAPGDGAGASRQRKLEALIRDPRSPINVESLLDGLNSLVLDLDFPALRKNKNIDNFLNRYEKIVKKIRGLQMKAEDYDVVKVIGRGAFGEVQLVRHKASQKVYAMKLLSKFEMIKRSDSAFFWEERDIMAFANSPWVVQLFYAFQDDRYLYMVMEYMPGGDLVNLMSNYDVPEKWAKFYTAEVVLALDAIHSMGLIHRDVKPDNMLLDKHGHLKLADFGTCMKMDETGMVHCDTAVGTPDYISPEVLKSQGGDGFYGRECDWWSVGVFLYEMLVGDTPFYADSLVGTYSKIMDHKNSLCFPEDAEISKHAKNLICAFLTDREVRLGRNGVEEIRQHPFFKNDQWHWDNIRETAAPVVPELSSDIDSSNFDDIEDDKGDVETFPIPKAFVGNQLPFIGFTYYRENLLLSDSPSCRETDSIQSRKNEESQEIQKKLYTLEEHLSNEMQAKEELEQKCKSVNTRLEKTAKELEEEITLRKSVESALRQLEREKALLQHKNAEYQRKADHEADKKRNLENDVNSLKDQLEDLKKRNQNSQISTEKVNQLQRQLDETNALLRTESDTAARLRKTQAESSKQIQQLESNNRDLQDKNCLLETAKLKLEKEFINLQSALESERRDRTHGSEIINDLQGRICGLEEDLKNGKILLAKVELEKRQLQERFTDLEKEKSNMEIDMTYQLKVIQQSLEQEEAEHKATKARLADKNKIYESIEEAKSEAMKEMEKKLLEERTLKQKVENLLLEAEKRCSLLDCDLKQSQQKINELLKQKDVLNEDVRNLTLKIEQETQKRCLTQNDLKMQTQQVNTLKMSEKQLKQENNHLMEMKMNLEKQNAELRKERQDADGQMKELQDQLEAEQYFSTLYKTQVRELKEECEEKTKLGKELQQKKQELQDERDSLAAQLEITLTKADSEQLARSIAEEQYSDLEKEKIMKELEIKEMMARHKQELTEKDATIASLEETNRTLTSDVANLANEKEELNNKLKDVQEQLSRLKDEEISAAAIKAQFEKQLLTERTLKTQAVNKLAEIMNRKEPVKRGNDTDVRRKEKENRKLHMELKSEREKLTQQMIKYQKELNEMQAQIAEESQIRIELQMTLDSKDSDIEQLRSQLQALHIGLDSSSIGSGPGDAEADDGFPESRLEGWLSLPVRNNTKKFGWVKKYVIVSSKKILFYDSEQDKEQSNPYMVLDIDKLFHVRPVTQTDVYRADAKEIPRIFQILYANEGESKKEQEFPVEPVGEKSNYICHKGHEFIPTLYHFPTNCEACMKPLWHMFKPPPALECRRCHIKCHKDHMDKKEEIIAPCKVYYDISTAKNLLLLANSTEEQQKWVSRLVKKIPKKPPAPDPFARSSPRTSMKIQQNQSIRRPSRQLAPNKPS

Compound | residual activity [%]
O=C1Nc2ccccc2/C1=C\c1c(Cl)[nH]c2ccccc12 | 81
COc1ccc(COc2ccc(Cc3cnc(N)nc3N)cc2OC)cc1 | 78
Cc1cc(C)c(/C=C2\C(=O)Nc3ccccc32)[nH]1 | 80
O=C(c1ccccc1)c1ccc(N2CCOCC2)cc1O | 90
CC(C)N(CCC(=O)c1ccc2ccccc2c1)Cc1ccccc1 | 82
O=c1cc(N2CCNCC2)oc2c(-c3ccccc3)cccc12 | 80
N#Cc1c(NC(=O)c2cccc3ccccc23)sc2c1CCCC2 | 99

target: Proto-oncogene tyrosine-protein kinase receptor Ret (Homo sapiens) (UniProt P07949); details: at 1 µM
Sequence (P07949 whole entry): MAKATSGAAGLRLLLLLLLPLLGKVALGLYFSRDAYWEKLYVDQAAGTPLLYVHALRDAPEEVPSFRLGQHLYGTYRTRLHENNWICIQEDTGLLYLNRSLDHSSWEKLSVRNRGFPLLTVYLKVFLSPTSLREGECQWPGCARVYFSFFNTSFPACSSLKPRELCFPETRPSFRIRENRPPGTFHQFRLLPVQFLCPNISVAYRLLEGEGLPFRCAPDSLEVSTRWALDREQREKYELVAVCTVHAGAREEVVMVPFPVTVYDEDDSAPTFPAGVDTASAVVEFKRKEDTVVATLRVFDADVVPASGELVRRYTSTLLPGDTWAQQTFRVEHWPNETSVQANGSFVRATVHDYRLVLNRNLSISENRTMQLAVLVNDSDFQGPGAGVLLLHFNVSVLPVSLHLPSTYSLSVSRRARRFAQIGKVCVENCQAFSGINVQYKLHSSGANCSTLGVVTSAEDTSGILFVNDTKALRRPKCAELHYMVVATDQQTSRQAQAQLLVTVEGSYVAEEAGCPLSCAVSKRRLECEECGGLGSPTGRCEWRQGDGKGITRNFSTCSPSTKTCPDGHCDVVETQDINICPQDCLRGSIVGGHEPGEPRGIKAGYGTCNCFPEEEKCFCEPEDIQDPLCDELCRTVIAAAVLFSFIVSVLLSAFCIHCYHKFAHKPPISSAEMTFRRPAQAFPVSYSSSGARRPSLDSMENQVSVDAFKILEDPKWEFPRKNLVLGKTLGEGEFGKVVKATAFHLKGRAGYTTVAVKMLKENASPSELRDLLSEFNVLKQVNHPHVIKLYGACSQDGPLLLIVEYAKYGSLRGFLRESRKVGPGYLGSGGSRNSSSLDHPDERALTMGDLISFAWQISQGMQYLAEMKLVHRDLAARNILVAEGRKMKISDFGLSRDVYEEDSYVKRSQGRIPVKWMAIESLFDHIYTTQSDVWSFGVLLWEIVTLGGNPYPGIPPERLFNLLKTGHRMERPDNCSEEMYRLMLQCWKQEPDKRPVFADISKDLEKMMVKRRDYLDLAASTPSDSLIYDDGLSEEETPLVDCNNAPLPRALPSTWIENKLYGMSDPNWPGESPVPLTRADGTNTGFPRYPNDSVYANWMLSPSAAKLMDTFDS

Compound | residual activity [%]
COc1cc2nccc(Oc3ccc(NC(=O)Nc4cc(C)on4)c(Cl)c3)c2cc1OC | 0
O=C1NC(=O)C(c2cn(CCCn3ccnc3)c3ccccc23)=C1Nc1ccccc1 | 102
COc1cc2c(cc1OC)-c1n[nH]c(Nc3cccc(F)c3)c1C2 | 64
Fc1ccc(-c2nc3n(c2-c2ccncc2)CCS3)cc1 | 98
O=C1Cc2c([nH]c3ccc([N+](=O)[O-])cc23)-c2ccccc2N1 | 103
O=C(O)/C=C/c1cc(Br)c(Br)c(Br)c1Br | 103
COc1ccc2c(c1)c(C1=C(c3c[nH]c4ccccc34)C(=O)NC1=O)cn2CCCN(C)C | 75
O=C(Nc1ccc(Cl)cc1)c1ccccc1NCc1ccncc1 | 53
CCOC(=O)c1c(C)[nH]c(/C=C2\C(=O)Nc3ccccc32)c1C | 24
O=C(c1ccccc1)c1ccc(N2CCOCC2)cc1O | 94
COc1ccc(-c2cnc3c(-c4ccsc4)cnn3c2)cc1 | 89
O=C(Nc1nc2ccccc2n1CCN1CCOCC1)c1cccc([N+](=O)[O-])c1 | 88
CCN(CC)CCNC(=O)c1c(C)[nH]c(/C=C2\C(=O)Nc3ccc(Cl)cc32)c1C | -1
O=C1NC(=O)C(c2c[nH]c3ccccc23)=C1c1c[nH]c2ccccc12 | 79
N#C/C(=C1/Nc2ccccc2S1)c1ccnc(NCCc2cccnc2)n1 | 63
CN(C)S(=O)(=O)c1ccc2c(c1)/C(=C/c1cc3c([nH]1)CCCC3)C(=O)N2 | 22
O=C1NC(=O)C(c2cn(CCCO)c3ncccc23)=C1c1cnccn1 | 82

target: Proto-oncogene tyrosine-protein kinase receptor Ret (Homo sapiens) (UniProt P07949); details: at 10 µM

Compound | residual activity [%]
COc1cc2nccc(Oc3ccc(NC(=O)Nc4cc(C)on4)c(Cl)c3)c2cc1OC | -1
O=c1c(-c2ccc(F)cc2)c(-c2ccncc2)[nH]n1-c1ccc(Cl)cc1 | 55
O=S(=O)(NCCNC/C=C/c1ccc(Br)cc1)c1cccc2cnccc12 | 82
O=C1NC(=O)C(c2cn(CCCn3ccnc3)c3ccccc23)=C1Nc1ccccc1 | 70
COc1cc2c(cc1OC)-c1n[nH]c(Nc3cccc(F)c3)c1C2 | 19
Fc1ccc(-c2nc3n(c2-c2ccncc2)CCS3)cc1 | 83
O=C1Cc2c([nH]c3ccc([N+](=O)[O-])cc23)-c2ccccc2N1 | 79
O=C(O)/C=C/c1cc(Br)c(Br)c(Br)c1Br | 103
COc1ccc2c(c1)c(C1=C(c3c[nH]c4ccccc34)C(=O)NC1=O)cn2CCCN(C)C | 45
O=C(Nc1ccc(Cl)cc1)c1ccccc1NCc1ccncc1 | 6
O=C1Cc2c([nH]c3ccc(Br)cc23)-c2ccccc2N1 | 72
CCOC(=O)c1c(C)[nH]c(/C=C2\C(=O)Nc3ccccc32)c1C | 14
O=C(c1ccccc1)c1ccc(N2CCOCC2)cc1O | 100
COc1ccc(-c2cnc3c(-c4ccsc4)cnn3c2)cc1 | 99
O=C(Nc1nc2ccccc2n1CCN1CCOCC1)c1cccc([N+](=O)[O-])c1 | 101
CCN(CC)CCNC(=O)c1c(C)[nH]c(/C=C2\C(=O)Nc3ccc(Cl)cc32)c1C | -1
O=C1NC(=O)C(c2c[nH]c3ccccc23)=C1c1c[nH]c2ccccc12 | 28
N#C/C(=C1/Nc2ccccc2S1)c1ccnc(NCCc2cccnc2)n1 | 47
CN(C)S(=O)(=O)c1ccc2c(c1)/C(=C/c1cc3c([nH]1)CCCC3)C(=O)N2 | 37
O=C1NC(=O)C(c2cn(CCCO)c3ncccc23)=C1c1cnccn1 | 81
